Measured values published in ChEMBL document CHEMBL4513135, “CO-ADD screening of IQOG CSIS (Spain) compounds”.
Results with a measured potency or affinity are listed apart.

Each compound was assayed on Klebsiella pneumoniae. Details: Concentration 32 ug.mL-1; ASSAY_TEST Inhibition of Bacterial Growth; detection method Absorption (OD600); MEDIA CAMHB; plate type 384well; NBS; CORNING #3640; time 18 hr.

Row | Structure (SMILES) | Inhibition [%]
1 | COc1nc(NC(C)=O)c(C#N)c(-c2ccccc2)c1C#N | 12.51
2 | O=C1OC(c2ccccc2)=NC1=Cc1ccc(Cl)cc1 | 7.19
3 | N#Cc1cc(C#N)c(NCCC2CCN(Cc3ccccc3)CC2)nc1N | 15.31
4 | CCOC(=O)C1=C(C)Nc2nc3c(c(N)c2C1c1cccc(OC)c1)CCCC3 (centres undefined) | 2.7
5 | C1CNCCNCCNCCNC1 | 5.58
6 | N#Cc1cc(C#N)c(Cl)nc1N | -13.03
7 | Nc1ccccc1C(=O)N/N=C/c1c[nH]c2ccccc12 | 18.84
8 | Nc1c2c(nc3c1C(c1c(Cl)cccc1Cl)c1ccc4ccccc4c1O3)CCCC2 (centres undefined) | 14.02
9 | C#CCN(C)c1nc(NC2CCN(Cc3ccccc3)CC2)c(C#N)c(-c2ccccc2)c1C#N | -4.36
10 | CNC(=O)c1cc2cc(OCc3ccccc3)ccc2n1C | 4.29
11 | COc1ccc(-c2cc(-c3cc4c(C)cc(C)cc4nc3Cl)cc(=O)[nH]2)cc1 | 4.51
12 | Nc1c2c(nc3ccc([N+](=O)[O-])cc13)CCCC2 | 16.59
13 | CCOC(=O)C1=C(C)OC(N)=C(C#N)C1c1ccncc1 (centres undefined) | 10.54
14 | CN1C/C(=C\Br)n2c1c(C#N)cc(C#N)c2=O | 4.89
15 | O=C1C=C(Nc2ccccc2)C(=O)N1c1ccccc1 | 6.46
16 | Cl.N#Cc1cc(C#N)c(N2CCCC2)nc1Cl | 14.18
17 | CCOC(=O)c1c(C)nc(NC2CCN(Cc3ccccc3)CC2)c(C#N)c1-c1ccccc1 | 11.42
18 | C#CCNc1nc(NCC#C)c(C#N)cc1C#N | -4.98
19 | Cc1cnc2ccc(Cl)cn12 | 22.77
20 | CNC(=O)c1c(Cl)c2cc(OCc3ccccc3)ccc2n1C | 13.13

Row | Structure (SMILES) | Inhibition [%]
21 | Cn1c(CO)cc2cc(OCCCC3CCN(Cc4ccccc4)CC3)ccc21 | -2.86
22 | N#CC1(Br)C(=NBr)Oc2c(ccc3ccccc23)C1c1ccc([N+](=O)[O-])cc1 (centres undefined) | 12.27
23 | NNC(=O)C1(NC(=O)c2ccccc2)CC1c1cccc(O)c1 (centres undefined) | 19.56
24 | N#CC1=C(Cl)Oc2c(ccc3ccccc23)C1c1ccc([N+](=O)[O-])cc1 (centres undefined) | 16.96
25 | CC#CCN(C)Cc1cc2cc(OCc3ccccc3)ccc2n1C.O=C(O)C(=O)O | 22.38
26 | NNC(=O)c1c[nH]c2ccc(OCc3ccccc3)cc12 | 3.4
27 | C#CCN(C)Cc1cc2cc(OCCCCC3CCN(Cc4ccccc4)CC3)ccc2n1C.Cl | 25.34
28 | CCOC(=O)c1c[nH]c2ccc(OC)cc12 | 1.49
29 | COc1ccc(C2C(C#N)=C(N)Oc3c2ccc2ccccc32)cc1 (centres undefined) | 9.52
30 | Cc1cc(Br)cc(C)c1NC=C(C#N)C#N | -18.28
31 | COC(=O)C1CCN(Cc2ccccc2)CC1 | 4.25
32 | O=C1OC(c2ccccc2)=NC12CC2c1ccc([N+](=O)[O-])cc1 (centres undefined) | 15.67
33 | C#CCN(C)c1nc(OC)c(C#N)c(-c2ccccc2)c1C#N | 15.23
34 | CC1=N/C(=C(\C)c2ccccc2)C(=O)O1 | -1.65
35 | Cl.OCC1CCN(Cc2ccccc2)CC1 | 15.06
36 | C#CCNc1nc(NCCCC2CCN(Cc3ccccc3)CC2)c(C#N)cc1C#N.Cl | -17.1
37 | C#CCNc1ncccn1 | 20.12
38 | Cc1cnc(NC(=O)OC(C)(C)C)c(Br)c1 | 17.7
39 | C#CCN(C)Cc1cc2cc(OCc3ccc(OC)c4ncccc34)ccc2n1C | -13.41
